Test results as given in PubChem BioAssay (Tox21).
Values joined by “and” are separate entries in the source; they are usually repeats but may differ in a detail not shown here. Equal values may be shown once. Values without a mark were called inactive. Results filed as inconclusive are left out. Where a call stands in place of a potency, no number is given. Where a structure was tested more than once in an assay, its records may differ in their call. Active and inactive are the calls of the source. Unless noted, calls follow the shape of the dose curve; as a rule, active = well fitted curve in the direction sought with a large enough effect in the repeat runs; inconclusive = weak or mixed curves; inactive = no such curve, though single readings can be large; an effect the other way counts as inactive or inconclusive.

Key:
[1] = qHTS assay to identify small molecule agonists of H2AX (AID 1224845; active = well fitted activation curve with a large enough effect in the signal ratio in the repeat runs, not every such curve was filed as active; the % refers to the signal ratio; also: potency is read from the fitted curve at half-maximal effect)
How it was run: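 Phospho-H2AX Ser139 measured by HTRF (ex 320 nm; em 665 and 620 nm) after 24 hr antibody incubation. Compounds, 15 concentrations, 0.76% DMSO, were applied to CHO-K1 cells for 3hr at 37C before lysis.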

[2] = qHTS assay to identify small molecule agonists of the hypoxia (HIF-1) signaling pathway (AID 1224846; active = well fitted activation curve with a large enough effect in the signal ratio in the repeat runs, not every such curve was filed as active; the % refers to the signal ratio)
How it was run: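 Cell line: CellSensor HRE-bla ME-180; 2,000 cells/well; 0.5% dialyzed FBS; 5 h preincubation; DMSO compound pin transfer; 17 h, 37C, 5% CO2; CCF4-AM added; bla FRET signal scored for activation.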

[3] = qHTS assay to identify small molecule agonists of H2AX - cell viability counter screen (AID 1224847; calls by dose curve; also: nearly all actives have a fitted effect of over 30% in size; also: potency is read from the fitted curve at half-maximal effect)
How it was run: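 Read-out: CellTiter-Glo luminescence, 30 min RT. Cells: wild-type CHO-K1, 1000/well, 10% FBS, plated overnight at 37C. Treatment: 15 concentrations, 3 hr, 37C, 0.76% DMSO.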

[4] = qHTS RealTime-Glo MT Cell Viability Assay in HepG2 cells - 24 hour (AID 1224867); also: nearly all actives have a fitted effect of over 50% in size
How it was run: (§1)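 HepG2 cells were seeded at 600 cells/well together with NanoLuc luciferase and a cell-permeant prosubstrate, preincubated 5 h at 37 C/5% CO2, then pin-dosed with compounds in DMSO. Nonlytic luminescence from viable cells was read at each time point.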

[5] = A CellTox Green Cytotoxicity Assay to monitor cytotoxicity in HEK293 cells - 0 hour (AID 1224869); also: nearly all actives have a fitted effect of over 50% in size
How it was run: (§2)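 Nonlytic real-time cytotoxicity: HEK293 + CellTox Green reagent plated, 5 h preincubation, pintool compound addition (23 nL in DMSO), 37 C for 40 h, fluorescence measured at successive time points.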

[6] = qHTS RealTime-Glo MT Cell Viability Assay in HepG2 cells - 40 hour (AID 1224870); also: nearly all actives have a fitted effect of over 50% in size
How it was run: (§3)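 Real-time viability: cells seeded at 600 per well together with NanoLuc and cell-permeant prosubstrate, compounds added after 5 h incubation. Luminescence tracked at 0, 8, 16, 24, 32 and 40 h of exposure.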

[7] = qHTS RealTime-Glo MT Cell Viability Assay in HepG2 cells - 8 hour (AID 1224873); also: nearly all actives have a fitted effect of over 55% in size
How it was run: as §3

[8] = A CellTox Green Cytotoxicity Assay to monitor cytotoxicity in HEK293 cells - 24 hour (AID 1224875); also: nearly all actives have a fitted effect of over 45% in size; also: potency is read from the fitted curve at half-maximal effect
How it was run: as §2

[9] = A CellTox Green Cytotoxicity Assay to monitor cytotoxicity in HepG2 cells - 16 hour (AID 1224876); also: nearly all actives have a fitted effect of over 45% in size; also: potency is read from the fitted curve at half-maximal effect
How it was run: (§4)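 Read-out is fluorescence of a cyanine dye excluded from live cells that stains DNA of dead HepG2 cells, with signal proportional to cytotoxicity. Plates were read at 0, 8, 16, 24, 32 and 40 h after compound addition.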

[10] = qHTS RealTime-Glo MT Cell Viability Assay in HepG2 cells - 32 hour (AID 1224877); also: nearly all actives have a fitted effect of over 55% in size
How it was run: as §1

[11] = A CellTox Green Cytotoxicity Assay to monitor cytotoxicity in HepG2 cells - 24 hour (AID 1224878); also: nearly all actives have a fitted effect of over 45% in size; also: potency is read from the fitted curve at half-maximal effect
How it was run: as §4

[12] = A CellTox Green Cytotoxicity Assay to monitor cytotoxicity in HepG2 cells - 40 hour (AID 1224879); also: nearly all actives have a fitted effect of over 40% in size; also: potency is read from the fitted curve at half-maximal effect
How it was run: as §4

[13] = A CellTox Green Cytotoxicity Assay to monitor cytotoxicity in HEK293 cells - 32 hour (AID 1224881); also: nearly all actives have a fitted effect of over 40% in size; also: potency is read from the fitted curve at half-maximal effect
How it was run: as §2

[14] = qHTS assay to identify small molecule antagonists of the estrogen related receptor (ERR) signaling pathway from Tox21 library (AID 1224848); also: potency is read from the fitted curve at half-maximal effect; nearly all actives have a fitted effect of over 50% in size
How it was run: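 Antagonist-mode screen of the Tox21 10K library in an NTP-provided ERR reporter cell line; 18 h compound exposure at 37 C, luminescence measured with ONE-Glo.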

[15] = qHTS assay to identify small molecule agonists of the estrogen related receptor (ERR) signaling pathway from Tox21 library (AID 1224849; calls by dose curve; also: nearly all actives have a fitted effect of over 15% in size); conditions: ERR reporter cell line, ONE-Glo luciferase, 18 h
How it was run: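 ERR cells, 6 h pre-incubation 37 C/5% CO2; cpd in DMSO pinned; 18 h 37 C; ONE-Glo added, 30 min RT; luminescence read. Agonist mode, qHTS.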

[16] = qHTS RealTime-Glo MT Cell Viability Assay in HEK293 cells - 32 hour (AID 1224868); also: nearly all actives have a fitted effect of over 50% in size; also: potency is read from the fitted curve at half-maximal effect
How it was run: (§5)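 HEK293 cells were seeded at 600 cells/well together with NanoLuc luciferase and cell-permeant prosubstrate, preincubated 5 h at 37 C/5% CO2, then given compound in DMSO by pintool. Luminescence from viable-cell prosubstrate reduction was read repeatedly over 40 h.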

[17] = A CellTox Green Cytotoxicity Assay to monitor cytotoxicity in HEK293 cells - 40 hour (AID 1224871); also: nearly all actives have a fitted effect of over 45% in size; also: potency is read from the fitted curve at half-maximal effect
How it was run: as §2

[18] = qHTS RealTime-Glo MT Cell Viability Assay in HEK293 cells - 0 hour (AID 1224880)
How it was run: (§6)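 Cells were seeded together with NanoLuc luciferase and a prosubstrate that viable cells reduce to a luciferase substrate. After a 5 h incubation at 37 C/5% CO2, compounds were added and luminescence was measured repeatedly during 40 h of treatment.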

[19] = qHTS RealTime-Glo MT Cell Viability Assay in HEK293 cells - 40 hour (AID 1224874); conditions: RealTime-Glo luminescence; max response: stronger effect = lower value; also: nearly all actives have a fitted effect of over 50% in size; also: potency is read from the fitted curve at half-maximal effect
How it was run: as §6

[20] = qHTS RealTime-Glo MT Cell Viability Assay in HEK293 cells - 16 hour (AID 1224872); also: nearly all actives have a fitted effect of over 50% in size; also: potency is read from the fitted curve at half-maximal effect
How it was run: as §5

[21] = at 92.4 µM (top of the series) unless noted

For `COc1ccc(OC)c(C=O)c1`, which Potency [1] is on record?
The Potency was “inactive”.

And the outcome [2]?
Its outcome is “inactive”.

And the Potency [3]?
Its Potency is “inactive”.

What about the Potency [4] of the same molecule?
The Potency was “inactive”.

What about the Potency [5] of the same molecule?
The Potency was “inactive”.

And the Potency [6]?
The Potency was “inactive”.

What about the Potency [7] of the same molecule?
The Potency was “inactive”.

And the Potency [8]?
Its Potency is “inactive”.

And the Potency [9]?
The Potency was “inactive”.

What about the Potency [10] of the same molecule?
Its Potency is “inactive”.

What about the Potency [11] of the same molecule?
The Potency was “inactive”.

And the Potency [12]?
Its Potency is “inactive”.

What about the Potency [13] of the same molecule?
Its Potency is “inactive”.

What does the source list for `COc1cc(C=O)cc2c1[C@H](COC(N)=O)[C@]1(OC(C)=O)ON2C[C@H]2[C@@H]1N2C(C)=O`?
Potency [1]: 63.5 µM (active); Potency [3]: inactive; Potency [14]: 0.273 µM (active); activity change, positive = activation [15, 21]: -41%; Potency [16]: 0.0549 µM (active); Potency [17]: inactive; Potency [7]: inactive; Potency [8]: inactive; Potency [9]: inactive; Potency [11]: 0.11 µM (active); Potency [12]: 0.0776 µM (active); Potency [18]: inactive; Potency [13]: inactive

What does the source list for `Clc1ccc(C(Cl)(Cl)Cl)c(Cl)c1`?
Potency [1]: inactive; Potency [3]: inactive; Potency [14]: 61.6 µM (active); activity change, positive = activation [15, 21]: -45.2%; Potency [4]: inactive; Potency [5]: inactive; Potency [6]: inactive; Potency [7]: inactive; Potency [9]: inactive; Potency [10]: inactive; Potency [18]: inactive

With `CCOP(=O)(NC(C)C)Oc1ccc(SC)c(C)c1` (stereo unspecified) as the molecule, how does the Potency [1] read?
The Potency was “inactive”.

What about the Potency [4] of the same molecule?
Its Potency is “inactive”.

And the Potency [16]?
Its Potency is 12.3 µM (active).

What about the Potency [5] of the same molecule?
The Potency was “inactive”.

What about the Potency [7] of the same molecule?
Its Potency is “inactive”.

What about the Potency [19] of the same molecule?
Its Potency is 13.8 µM (active).

What about the Potency [10] of the same molecule?
The Potency was “inactive”.

What about the Potency [18] of the same molecule?
The Potency was “inactive”.

And the Potency [13]?
The Potency was “inactive”.

Which Potency [1] does the source give for `COC(=O)N(C(=O)N1COC2(C(=O)OC)Cc3cc(Cl)ccc3C2=N1)c1ccc(OC(F)(F)F)cc1` (stereo unspecified) here?
The Potency was “inactive”.

What about the Potency [14] of the same molecule?
The Potency was 11.9 µM (active).

And the activity change, positive = activation [15, 21]?
The activity change, positive = activation was -49.3% [at 42.5 µM].

What about the Potency [4] of the same molecule?
The Potency was “inactive”.

And the Potency [16]?
Its Potency is “inactive”.

What about the Potency [5] of the same molecule?
The Potency was “inactive”.

And the Potency [17]?
The Potency was “inactive”.

And the Potency [7]?
Its Potency is “inactive”.

And the Potency [8]?
The Potency was “inactive”.

And the Potency [9]?
The Potency was “inactive”.

And the Potency [10]?
Its Potency is “inactive”.

And the Potency [11]?
The Potency was “inactive”.

What about the Potency [12] of the same molecule?
The Potency was “inactive”.

What about the Potency [18] of the same molecule?
Its Potency is “inactive”.

And the Potency [13]?
The Potency was “inactive”.

With `CCCN(CC)CC1COC2(CCC(C(C)(C)C)CC2)O1` (stereo unspecified) as the molecule, how does the Potency [1] read?
The Potency was “inactive”.

And the Potency [3]?
Its Potency is “inactive”.

What about the Potency [4] of the same molecule?
The Potency was “inactive”.

And the Potency [16]?
Its Potency is “inactive”.

And the Potency [5]?
The Potency was “inactive”.

What about the Potency [6] of the same molecule?
The Potency was “inactive”.

And the Potency [20]?
Its Potency is “inactive”.

And the Potency [7]?
Its Potency is “inactive”.

What about the max response [19] of the same molecule?
Its max response is -8.74%.

And the Potency [8]?
The Potency was “inactive”.

What about the Potency [9] of the same molecule?
Its Potency is “inactive”.

What about the Potency [11] of the same molecule?
Its Potency is “inactive”.

And the Potency [12]?
Its Potency is “inactive”.

And the Potency [18]?
The Potency was “inactive”.

For `Fc1ccc(Oc2ccnc3cc(Cl)cc(Cl)c23)cc1`, which Potency [1] is on record?
The Potency was “inactive”.

What about the Potency [4] of the same molecule?
The Potency was “inactive”.

And the Potency [16]?
Its Potency is 11 µM (active).

What about the Potency [5] of the same molecule?
The Potency was “inactive”.

And the Potency [6]?
The Potency was “inactive”.

And the Potency [20]?
The Potency was 7.76 µM (active).

What about the Potency [7] of the same molecule?
Its Potency is “inactive”.

What about the Potency [19] of the same molecule?
Its Potency is 9.77 µM (active).

And the Potency [8]?
The Potency was “inactive”.

And the Potency [9]?
The Potency was “inactive”.

And the Potency [10]?
Its Potency is “inactive”.

And the Potency [11]?
Its Potency is “inactive”.

What about the Potency [18] of the same molecule?
Its Potency is “inactive”.

And the Potency [13]?
The Potency was “inactive”.

Which results are given for `C[C@@H]1O[C@@H](O[C@H]2C[C@@H](O)[C@]3(CO)[C@H]4[C@H](O)C[C@]5(C)[C@@H](C6=CC(=O)OC6)CC[C@]5(O)[C@@H]4CC[C@]3(O)C2)[C@H](O)[C@H](O)[C@H]1O`?
Potency [1]: inactive; Potency [3]: inactive; Potency [5]: inactive; Potency [8]: inactive; Potency [9]: inactive; Potency [12]: inactive; Potency [13]: inactive

What does the source list for `COc1ccc(N)cc1N`?
outcome [2]: inactive; Potency [3]: 41.4 µM (active) and 54.4 µM (active); Potency [14]: 63.1 µM (active) and 14.7 µM (active); activity change, positive = activation ([15]; at 42.5 µM (top of the series)): -34.8%; activity change, positive = activation ([15]; at 92.4 µM (top of the series)): -69.2%; Potency [4]: inactive; Potency [16]: 45 µM (active); Potency [5]: inactive; Potency [17]: inactive; Potency [20]: 35.8 µM (active); Potency [7]: inactive; Potency [19]: 50.5 µM (active); max response [19]: -27.7%; Potency [9]: inactive; Potency [10]: inactive; Potency [11]: inactive; Potency [12]: inactive; Potency [18]: inactive; Potency [13]: inactive

Which Potency [1] does the source give for `CCCCCCCCc1ccc(O)cc1` here?
Its Potency is 36 µM (active).

What about the Potency [3] of the same molecule?
Its Potency is 25.5 µM (active).

And the Potency [16]?
Its Potency is 5.53 µM (active).

What about the Potency [17] of the same molecule?
Its Potency is 19.6 µM (active).

And the Potency [20]?
Its Potency is 4.39 µM (active).

And the Potency [19]?
Its Potency is 17 µM (active).

What about the Potency [8] of the same molecule?
The Potency was 17.5 µM (active).

And the Potency [9]?
The Potency was 38 µM (active).

And the Potency [11]?
The Potency was 19.6 µM (active).

What about the Potency [12] of the same molecule?
The Potency was 19.6 µM (active).

What about the Potency [13] of the same molecule?
Its Potency is 17.5 µM (active).
